Laboratory results taken from PubChem BioAssay (NCI).
This is part of a sample that, as a whole, favours compounds with a hit. Of some 83,000 tested, about 20% had one in any assay.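 Single-dose data. Exposure time 48 hours. Values below 10 considered active.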 Calls of active or inactive are those of the source.

Key:
Assay in all cases: NCI-60 one-dose screen, 48 h (100 = growth as untreated, 0 = no growth, -100 = all killed)
Conditions in all cases: 10 µM unless noted
[1] = test system: NCI-H23 lung
[2] = test system: NCI-H226 lung
[3] = test system: NCI-H322M lung
[4] = test system: HOP-62 NSCLC
[5] = test system: NCI-H460 lung
[6] = test system: HOP-92 NSCLC
[7] = test system: NCI-H522 lung
[8] = test system: A549/ATCC NSCLC
[9] = test system: 786-0 renal
[10] = test system: COLO 205 colon

Measured: growth

CN(C)c1ccc(/C=N\Nc2cc(=O)[nH]c3ccc(Cl)cc23)cc1
inactive: [1] 82.8% | [2] 75% | [3] 99.2% | [4] 91.8% | [5] 102% | [6] 82.2% | [7] 86.1% | [8] 96.6% | [9] 102% | [10] 112%

CC(C)n1cnc2c(Nc3cccc(Cl)c3)nc(N[C@H]3CCCC[C@@H]3N)nc21
inactive: [1] 61.7% | [2] 68.6% | [3] 66.4% | [4] 42.8% | [5] 45.7% | [6] 26.8% | [7] 38.7% | [8] 55.7% | [9] 45.7% | [10] 26.4%

CC([C@H]1CCC2C3CCC4C[C@@H](NC=O)CC[C@]4(C)C3CC[C@@]21C)N(C)C (stereo not given in full)
inactive: [1] 30.2% | [2] 43.2% | [7] 56.5% | [8] 15.9%
active: [3] -4.46% | [4] -55.5% | [5] -59.3% | [6] 0.955% | [9] -88.4% | [10] -83.4%

CC(=O)OC[C@H]1OC(Sc2sc(C(=O)c3ccc(Cl)cc3)c(N)c2-c2nc3ccccc3s2)[C@H](OC(C)=O)[C@@H](OC(C)=O)[C@@H]1OC(C)=O (stereo not given in full)
inactive: [1] 63.3% | [2] 75.9% | [3] 93.9% | [4] 90.3% | [5] 67.5% | [6] 93.7% | [7] 88.1% | [8] 86.4% | [9] 99.3% | [10] 90.4%

CCCCCCCCCCCCCCCCCCOc1ccccc1CC(=O)OCC[N+](CC)(CC)CC
active: [6] 6.81% | [10] -27.3%
inactive: [1] 13.1% | [2] 53.7% | [3] 70.6% | [4] 41% | [5] 34.6% | [7] 10.5% | [8] 29.3% | [9] 22.6%

COc1ccc(-n2c(N)c(-c3nc4ccccc4[nH]3)cc(C#N)c2=O)cc1
inactive: [1] 86.8% | [2] 35.3% | [3] 102% | [4] 90.8% | [5] 87.1% | [6] 84.7% | [7] 74.2% | [8] 94.9% | [9] 92.5% | [10] 105%

COc1ccc(-c2cc(-c3cc(OC)c(OC)c(OC)c3)nc(N3CCOCC3)c2C#N)cc1
inactive: [1] 23.4% | [2] 83.8% | [3] 93.6% | [4] 88.8% | [5] 73.8% | [6] 58.4% | [7] 59.9% | [8] 60% | [9] 61.3% | [10] 57.7%

CCCCn1c(=O)c(-c2cc(-c3ccc(Cl)cc3)nc(-c3ccc(Cl)cc3)c2)cc2ccc(Cl)cc21
inactive: [1] 97.8% | [2] 98.5% | [3] 98.4% | [4] 97.5% | [5] 106% | [6] 88.3% | [7] 98.4% | [8] 105% | [9] 103% | [10] 105%

CC(C)C(=O)Nc1ccc(-c2nc(-c3cccc(OCCN4CCOCC4)c3)c(-c3ccnc(Br)c3)[nH]2)cc1
inactive: [1] 55.6% | [2] 76.4% | [3] 67.8% | [4] 55.2% | [5] 63.6% | [6] 61.3% | [7] 68.7% | [8] 63% | [10] 43.3%
active: [9] -19.3%

Cc1c(C(=O)NCCCc2ccccc2)sc2ncc(-c3ccc(Br)cc3)n12
inactive: [1] 91.7% | [2] 102% | [3] 100% | [4] 99.3% | [5] 107% | [6] 113% | [7] 98.5% | [8] 108% | [9] 100% | [10] 113%

CCOC(=O)C1=C(N)Oc2c(sc3c(C)cccc23)C1c1ccc(F)cc1 (stereo not given)
inactive: [1] 20.1% | [3] 51.5% | [4] 36.2% | [6] 91.7% | [7] 11.8% | [8] 20.1% | [9] 33.4%
active: [2] 9.65% | [5] 4.3% | [10] -1.13%

O=c1n(Cc2ccc3ccccc3c2)ccn1Cc1ccc2ccccc2c1
inactive: [1] 91% | [2] 91.5% | [3] 86.3% | [4] 66% | [5] 85.7% | [6] 83.1% | [7] 46.8% | [8] 82.9% | [9] 95.8% | [10] 96.1%

O=C1CCC(C(=O)NCCNCCNC(=O)C2CCC(=O)N2)N1 (stereo not given)
inactive: [1] 106% | [2] 97.7% | [3] 104% | [4] 93.7% | [5] 102% | [6] 80.6% | [7] 72.5% | [8] 88.4% | [9] 101% | [10] 110%

O=C(/C=C/c1sc(Cl)nc1Cl)c1ccc(Br)cc1
inactive: [1] 85.8% | [2] 81.6% | [3] 100% | [4] 97.3% | [6] 90.2% | [7] 86.6% | [8] 96.1% | [9] 92.2% | [10] 78.8%

Cc1nc(NC(=O)COc2ccc(/C=C3\Cc4ccc(Cl)cc4C3=O)cc2)sc1C
inactive: [1] 100% | [2] 99.2% | [3] 183% | [4] 102% | [6] 88.9% | [7] 78.9% | [8] 105% | [9] 103% | [10] 120%

CCc1ccc2nc(NC(=O)Cc3csc(NC(=O)c4ccco4)n3)sc2c1
inactive: [1] 85.1% | [2] 72.6% | [3] 81.5% | [4] 86.3% | [7] 60.4% | [8] 91.3% | [9] 71.6% | [10] 107%
active: [6] -17.9%

COc1cc2cc(Oc3ccc(NC(=O)Nc4ccc(Cl)c(Cl)c4)cc3)c(C)nc2cc1OCCN1CCOCC1
inactive: [1] 58.9% | [2] 57.7% | [3] 105% | [4] 105% | [6] 76.8% | [7] 67.5% | [8] 76.7% | [9] 91.5% | [10] 104%

Cc1ccc2sc3c(NCCN)nc4ccccc4c3c(=O)c2c1
active: [10] -21.7%
inactive: [1] 81.1% | [2] 93.2% | [3] 81.5% | [4] 80.6% | [6] 50.7% | [7] 85% | [8] 73.3% | [9] 87.7%

Nc1ccc(Sc2ccc([N+](=O)[O-])c3nonc23)cc1
active: [7] 2.03%
inactive: [1] 95.8% | [2] 96.5% | [3] 101% | [4] 92.2% | [6] 103% | [8] 89.8% | [9] 93.5% | [10] 40.6%

C[C@]12CC[C@@H]3c4cc(OC(F)F)c(OS(N)(=O)=O)cc4CC[C@H]3[C@@H]1CC[C@@H]2O
inactive: [1] 24.5% | [2] 54.9% | [3] 42.4% | [4] 38.7% | [6] 58.6% | [7] 19.8% | [8] 29.5% | [9] 42.3% | [10] 12.4%

O=C(Nc1ccc(Cl)cc1F)c1ccccc1O
inactive: [1] 17% | [2] 25.6% | [3] 36.3% | [4] 42.6% | [7] 11% | [8] 46.3% | [9] 50.6% | [10] 98.2%
active: [6] -14.5%

Fc1cc(-c2nnc3n2NC(=Nc2ccc(Cl)cc2)CS3)c(Cl)cc1Cl
inactive: [1] 79.3% | [2] 122% | [3] 100% | [4] 73.6% | [7] 76.3% | [8] 87.5% | [9] 81.9% | [10] 95.6%
active: [6] -18.6%

CCOC(=O)Nc1ccc(C(=O)/C=C/c2ccccc2)cc1
inactive: [1] 95% | [2] 79.2% | [3] 100% | [4] 90.2% | [6] 70.2% | [7] 106% | [8] 54.4% | [9] 87.1% | [10] 127%

NS(=O)(=O)c1ccc(-n2nc(-c3ccc(Cl)cc3)c3ccccc3c2=O)cc1
inactive: [1] 101% | [2] 96.1% | [3] 148% | [4] 92.6% | [6] 80.9% | [7] 87.4% | [8] 87.5% | [9] 92.7% | [10] 111%

Cc1cc(-c2cc(C)c(N)cc2C)c(C)cc1N
inactive: [1] 101% | [2] 103% | [3] 118% | [4] 93.1% | [6] 45.9% | [7] 86.1% | [8] 107% | [9] 84.1% | [10] 99.2%

COc1ccc(-c2cnc3ccccc3n2)cc1
inactive: [1] 93.2% | [2] 82.7% | [3] 95.2% | [4] 87.9% | [6] 86.9% | [7] 80.2% | [8] 94.6% | [9] 95.4% | [10] 104%

C#C[C@]1(O)CC[C@H]2[C@@H]3CC=C4c5sc(Nc6cc(F)ccc6F)nc5CC[C@]4(C)[C@H]3CC[C@@]21C
active: [1] 4.23% | [4] 0.529% | [7] 1.36% | [9] -71.9% | [10] 8.29%
inactive: [2] 49% | [3] 50.9% | [6] 13.1% | [8] 56.7%

COc1ccc(/C=C/c2c(C(=O)/C=C/c3ccc(C(F)(F)F)cc3)c(C)nc3ccccc23)cc1
inactive: [8] 65.4%
active: [2] -38.3% | [3] 6.19% | [4] -1.82% | [5] -58.9% | [6] -64.3% | [7] -0.88% | [9] -72.5% | [10] -28.4%
